Source: PubChem BioAssay (several laboratories)
In the library only some 2.2% were active in any assay of this set; here they are far more common.
aSyn UTR inh: MLPCN primary screen, SNCA 5' untranslated region | AID 1813, 2009 | 300,000 tested, 0.82% active | alpha-synuclein 5'UTR reporter, inhibitor activity | inhibition, % (tested at 7.5 µM); in the data active means inhibition above about 60%; inconclusive means no clear call, values can overlap the other calls;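 further: H4 neuroglioblastoma cells stably carrying SNCA 5'UTR luciferase fusion; 0% = DMSO wells and 100% = positive control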
Ba/F3 V617F tox: reduced viability of JAK2V617F-dependent Ba/F3 cells, primary screen, JAK2V617F inhibitor project, cell-based, Ba/F3 EpoR-JAK2V617F, luminescence | ATP luminescence | AID 1446, 2008 | inhibition, % at 5.6 µM | 220,000 tested, 1.1% active;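 active means inhibition above the campaign mean plus 3 SD over all tested compounds, cut at about 24% in these data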;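 further: cytokine-independent growth of Ba/F3 cells driven by EpoR plus mutant JAK2; 0% = DMSO-treated cells and 100% = JAK inhibitor I control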
IEC-6 cytotox: cytotoxicity in IEC-6 intestinal epithelial cells, primary screen, cytotoxicity control for KLF5 inhibitor project, cell-based, luminescence; IEC-6 cytotoxicity, luminescence viability; inhibition, % at 5 µM; 290,000 tested, 0.78% active; AID 1825, 2009;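 further: 0% = plate median of test compound wells and 100% = cytotoxic reference compound wells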
BaF3 parental: parental Ba/F3 cell viability inhibition, counter-screen for JAK2V617F inhibitor project, murine pro-B, CellTiter-Glo luminescence | CellTiter-Glo ATP luminescence | inhibition, % at 5.6 µM | 220,000 tested, 1.1% active;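 active means inhibition above a per-campaign cutoff, the mean inhibition of all tested compounds plus 3 SD, cut at about 27% in these data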;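 further: 0% = DMSO wells and 100% = JAK Inhibitor I control wells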
APP transl inh: inhibitors of APP translation via 5'UTR reporter, primary screen, APP 5'UTR luciferase, SH-SY5Y cells. SH-SY5Y APP 5'UTR-luciferase reporter, luminescence. inhibition, % at 2 µM. 190,000 tested, 0.82% active. AID 1285, 2008;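 active means inhibition above a set limit, derived from the sample mean plus 3 SD, cut at about 45% in these data; inconclusive means one replicate passes the limit while the other fails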
KLF5 inh: KLF5 expression inhibitors, primary screen, DLD-1 cells, luminescence; DLD-1 KLF5 promoter-luciferase reporter; inhibition, % at 5 µM; 290,000 tested, 0.23% active;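 active means inhibition above a per-plate limit of that plate's mean compound inhibition plus 3 SD, cut at about 60% in these data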;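 further: 0% = DMSO wells and 100% = LY294002 at 200 µM; higher means less KLF5 promoter-driven luciferase light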
IEC-6 cytotox cf: cytotoxic compounds in IEC-6 epithelial cells, confirmation, cytotoxicity control, cell-based, luminescence; shares compounds with IEC-6 cytotox; IEC-6 rat intestinal epithelial viability; inhibition, % at 5 µM; 1,900 tested, 63% active; AID 1907, 2009;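 further: 0% = vehicle and 100% = reference cytotoxic drug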
Numbers without * were called inactive; i = inactive; ? = inconclusive; / = not tested or not shown. Unless noted, no stated cut-off is given here; in the data, active means inhibition above about 22%; inactive means the rest.

SMILES	aSyn UTR inh	Ba/F3 V617F tox	IEC-6 cytotox	BaF3 parental	APP transl inh	KLF5 inh	IEC-6 cytotox cf
CCCOc1ccc(CNC(=O)c2ccc3c(c2)N(CC)CCS3)cc1	19	/	0	/	/	-22	/
COc1ccc(NS(=O)(=O)c2cccc(NC(=O)c3ccc(Cl)nc3)c2)cc1	-2	63*	33*	78*	10	12	18
NC(=O)N=Nc1c2[nH]c3ccccc3nc-2c2ccccc12	i	6	26*	7	/	8	7
COc1cccc(C2NC(=S)NC(C)=C2C(=O)c2ccccc2)c1OC (centres undefined)	16	84*	68*	78*	78*	55	50*
COc1ccc(C(=O)c2no[n+]([O-])c2C(=O)c2ccc(OC)cc2)cc1	-21	3	4	8	-9	-43	/
CCNc1ccc(C(=O)OCC)cc1NC(=O)c1cccc(N(C)C)c1	35	82*	64*	77*	81*	57	58*
O=C(Nc1ccccc1SCC1CSc2nc3ccccc3c(=O)n21)c1ccccc1 (centres undefined)	25	-1	50*	4	-5	8	32*
Cc1c(C(=O)N2CCOCC2)sc(NC(=O)C(C)C)c1C#N	14	/	4	/	/	-13	/
CC(=O)NC(C)(CC(=O)c1ccccc1)c1ccccc1 (centres undefined)	-2	/	/	/	/	/	/
CCCc1cc(C(=O)Nc2cc(OC)ccc2OC)cs1	-20	/	10	/	/	15	/
O=C(CSc1nc(-c2ccco2)cc(C(F)(F)F)n1)Nc1cccnc1	-14	6	29*	3	-12	12	13
O=c1cc(-c2ccccc2)nc2cc(-c3ccc(F)cc3)[nH]n12	-109	/	/	/	/	/	/
COC(=O)c1cc(C(=O)N2CCN(c3cccc(C)c3C)CC2)cc([N+](=O)[O-])c1	78*	49*	37*	68*	77*	47	33*
CN(C)NC1=CC(=[N+]2CCCC2)CC(C)(C)C1	-23	1	8	3	-20	-22	/
CCN1CCN(C(=O)CCNC(=O)Cn2cnc3ccccc3c2=O)CC1	-18	/	-2	/	/	-30	/
CCCCCCCCCn1c2c(c(=N)c3c1CCC3)CCC2	86*	98*	44*	91*	18	52	50*
Cc1nnc(N/N=C/c2ccccc2O)n1N	-42	4	102*	0	14	-4	4
CC(NC(=O)C1CCN(C(=O)Nc2ccccc2)CC1)c1ccccc1 (centres undefined)	1	/	/	/	/	/	/
Cc1ccc(/C=N/NC(=O)c2c(C)nc3ccc(Br)cn23)cc1	80*	/	69*	/	/	63*	45*
CC1(C)CC(NC(=O)c2cc(S(=O)(=O)N3CCOCC3)c(Cl)cc2Cl)CC(C)(C)N1	-29	/	/	/	/	/	/
COc1ccc(N(Cc2cc3ccccc3[nH]c2=O)S(=O)(=O)c2ccc(OC)cc2)cc1	-64	/	-1	/	/	-7	/
O=C(N/N=C/c1ccc(O)cc1)c1[nH]c2ccc(Br)cc2c1-c1ccccc1	8	75*	83*	71*	94*	56	65*
CC1(C)CC(=O)C2=C(C1)NC(Nc1nc3ccccc3o1)=NC2c1ccccn1 (centres undefined)	-21	3	23*	9	8	-1	9
COC(=O)CCn1nnc(-c2cccs2)n1	10	-3	-8	1	0	-2	/
CCn1c(SCC(=O)NCc2ccco2)nc2ccccc2c1=O	2	0	4	5	12	-1	/
Nc1nc(-c2ccccc2)cc(N2CCCCC2)n1	55	70*	82*	77*	94*	61	59*
CC(C)(C)c1ccc(C(=O)Nc2ccc(Cl)cc2)cc1	-110	-3	6	-1	-126	-93	/
